Assay results published in ChEMBL document CHEMBL1961873, “Compounds: GSK PKIS; Assays: Nanosyn kinase panel” (2012).

Columns and labels:
[1] = target: Sphingosine kinase 1 (Homo sapiens) (UniProt Q9NYA1); conditions: at 1 µM;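 note: mean SPHK1 inhibition value reported from the GSK PKIS kinase panel screen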
[2] = target: T1, Sphingosine kinase 2 (Homo sapiens) (UniProt Q9NRA0); conditions: at 0.1 µM
T1 sequence (whole entry): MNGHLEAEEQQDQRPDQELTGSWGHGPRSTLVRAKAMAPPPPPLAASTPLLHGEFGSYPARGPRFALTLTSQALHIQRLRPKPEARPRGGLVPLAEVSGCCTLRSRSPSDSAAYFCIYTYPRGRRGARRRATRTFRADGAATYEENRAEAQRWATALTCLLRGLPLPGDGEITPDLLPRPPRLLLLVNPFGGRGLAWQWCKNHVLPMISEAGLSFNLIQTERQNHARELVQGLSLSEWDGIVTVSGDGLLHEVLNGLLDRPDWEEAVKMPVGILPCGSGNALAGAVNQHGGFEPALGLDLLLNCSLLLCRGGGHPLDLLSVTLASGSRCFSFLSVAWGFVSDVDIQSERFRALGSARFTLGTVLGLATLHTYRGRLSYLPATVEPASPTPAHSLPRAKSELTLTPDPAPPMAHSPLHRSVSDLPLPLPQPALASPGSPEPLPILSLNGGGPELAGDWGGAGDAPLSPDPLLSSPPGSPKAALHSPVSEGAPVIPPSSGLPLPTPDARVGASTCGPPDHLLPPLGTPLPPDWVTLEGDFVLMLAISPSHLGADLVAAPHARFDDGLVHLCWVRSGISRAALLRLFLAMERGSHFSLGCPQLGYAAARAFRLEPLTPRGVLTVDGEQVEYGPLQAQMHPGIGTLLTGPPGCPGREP

[3] = target: T1, Sphingosine kinase 2 (Homo sapiens); conditions: at 1 µM
[4] = target: Casein kinase II subunit alpha (Homo sapiens) (UniProt P68400); conditions: at 0.1 µM
[5] = target: Casein kinase II subunit alpha (Homo sapiens) (UniProt P68400); conditions: at 1 µM
[6] = target: T2, Inhibitor of nuclear factor kappa-B kinase subunit alpha (Homo sapiens) (UniProt O15111); conditions: at 0.1 µM
T2 sequence (whole entry): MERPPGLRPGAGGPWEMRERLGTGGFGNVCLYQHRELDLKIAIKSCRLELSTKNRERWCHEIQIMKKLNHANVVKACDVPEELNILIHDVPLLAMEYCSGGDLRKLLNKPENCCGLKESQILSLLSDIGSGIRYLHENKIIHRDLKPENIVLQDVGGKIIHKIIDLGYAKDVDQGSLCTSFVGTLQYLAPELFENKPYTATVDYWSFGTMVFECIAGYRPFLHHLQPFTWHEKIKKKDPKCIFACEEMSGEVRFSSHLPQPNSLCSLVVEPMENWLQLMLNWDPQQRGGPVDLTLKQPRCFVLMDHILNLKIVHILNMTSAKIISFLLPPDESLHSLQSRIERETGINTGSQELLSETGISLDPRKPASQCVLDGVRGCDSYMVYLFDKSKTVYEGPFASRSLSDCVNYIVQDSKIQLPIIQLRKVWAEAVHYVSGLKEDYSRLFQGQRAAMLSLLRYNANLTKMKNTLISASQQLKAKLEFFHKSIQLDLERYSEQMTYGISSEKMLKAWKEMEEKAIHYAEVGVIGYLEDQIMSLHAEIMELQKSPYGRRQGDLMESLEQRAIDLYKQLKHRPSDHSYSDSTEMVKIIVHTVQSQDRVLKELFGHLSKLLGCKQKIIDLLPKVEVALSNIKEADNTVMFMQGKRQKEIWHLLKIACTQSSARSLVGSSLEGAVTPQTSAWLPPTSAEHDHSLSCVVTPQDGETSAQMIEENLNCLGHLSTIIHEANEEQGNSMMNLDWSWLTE

[7] = target: T2, Inhibitor of nuclear factor kappa-B kinase subunit alpha (Homo sapiens); conditions: at 1 µM
[8] = target: T3, Inhibitor of nuclear factor kappa-B kinase subunit beta (Homo sapiens) (UniProt O14920); conditions: at 0.1 µM
T3 sequence (whole entry): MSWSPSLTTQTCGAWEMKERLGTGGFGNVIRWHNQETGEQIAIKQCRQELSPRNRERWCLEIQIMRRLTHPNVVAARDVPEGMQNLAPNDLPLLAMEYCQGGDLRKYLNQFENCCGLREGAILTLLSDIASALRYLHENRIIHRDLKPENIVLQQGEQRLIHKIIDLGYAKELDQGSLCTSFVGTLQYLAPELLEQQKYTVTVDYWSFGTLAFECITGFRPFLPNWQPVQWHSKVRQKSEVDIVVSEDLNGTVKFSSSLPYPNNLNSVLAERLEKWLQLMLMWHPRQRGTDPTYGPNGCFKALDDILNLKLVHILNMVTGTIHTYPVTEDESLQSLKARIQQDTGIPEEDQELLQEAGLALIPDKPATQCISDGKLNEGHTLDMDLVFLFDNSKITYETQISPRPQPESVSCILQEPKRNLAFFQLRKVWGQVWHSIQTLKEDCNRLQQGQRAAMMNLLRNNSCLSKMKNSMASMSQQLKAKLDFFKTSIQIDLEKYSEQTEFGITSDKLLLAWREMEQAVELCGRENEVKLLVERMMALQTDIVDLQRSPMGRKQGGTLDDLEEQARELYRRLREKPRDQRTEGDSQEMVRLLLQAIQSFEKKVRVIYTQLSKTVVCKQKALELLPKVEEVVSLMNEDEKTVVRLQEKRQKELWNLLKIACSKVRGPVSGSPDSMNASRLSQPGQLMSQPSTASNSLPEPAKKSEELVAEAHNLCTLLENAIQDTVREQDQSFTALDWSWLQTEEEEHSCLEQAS

[9] = target: T3, Inhibitor of nuclear factor kappa-B kinase subunit beta (Homo sapiens); conditions: at 1 µM
[10] = target: T4, Inhibitor of nuclear factor kappa-B kinase subunit epsilon (Homo sapiens) (UniProt Q14164); conditions: at 0.1 µM
T4 sequence (whole entry): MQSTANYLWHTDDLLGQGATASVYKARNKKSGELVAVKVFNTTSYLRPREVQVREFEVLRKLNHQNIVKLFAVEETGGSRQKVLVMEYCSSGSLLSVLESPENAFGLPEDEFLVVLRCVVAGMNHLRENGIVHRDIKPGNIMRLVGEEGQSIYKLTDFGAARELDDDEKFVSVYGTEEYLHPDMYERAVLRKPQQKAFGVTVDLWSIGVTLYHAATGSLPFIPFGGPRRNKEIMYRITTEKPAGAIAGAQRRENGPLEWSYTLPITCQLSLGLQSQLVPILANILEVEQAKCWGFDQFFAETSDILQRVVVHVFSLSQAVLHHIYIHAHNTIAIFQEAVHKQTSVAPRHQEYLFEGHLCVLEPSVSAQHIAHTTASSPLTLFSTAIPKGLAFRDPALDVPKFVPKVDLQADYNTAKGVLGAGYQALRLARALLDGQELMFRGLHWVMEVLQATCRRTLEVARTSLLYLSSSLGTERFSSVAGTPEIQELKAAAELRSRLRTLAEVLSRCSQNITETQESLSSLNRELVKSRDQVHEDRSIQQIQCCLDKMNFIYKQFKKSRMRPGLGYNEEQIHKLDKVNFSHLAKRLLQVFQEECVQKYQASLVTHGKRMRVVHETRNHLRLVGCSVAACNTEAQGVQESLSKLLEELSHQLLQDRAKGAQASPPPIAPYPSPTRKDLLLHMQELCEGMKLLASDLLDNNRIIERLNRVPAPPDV

[11] = target: T4, Inhibitor of nuclear factor kappa-B kinase subunit epsilon (Homo sapiens); conditions: at 1 µM
[12] = target: T5, Serine/threonine-protein kinase Nek1 (Homo sapiens) (UniProt Q96PY6); conditions: at 0.1 µM
T5 sequence (whole entry): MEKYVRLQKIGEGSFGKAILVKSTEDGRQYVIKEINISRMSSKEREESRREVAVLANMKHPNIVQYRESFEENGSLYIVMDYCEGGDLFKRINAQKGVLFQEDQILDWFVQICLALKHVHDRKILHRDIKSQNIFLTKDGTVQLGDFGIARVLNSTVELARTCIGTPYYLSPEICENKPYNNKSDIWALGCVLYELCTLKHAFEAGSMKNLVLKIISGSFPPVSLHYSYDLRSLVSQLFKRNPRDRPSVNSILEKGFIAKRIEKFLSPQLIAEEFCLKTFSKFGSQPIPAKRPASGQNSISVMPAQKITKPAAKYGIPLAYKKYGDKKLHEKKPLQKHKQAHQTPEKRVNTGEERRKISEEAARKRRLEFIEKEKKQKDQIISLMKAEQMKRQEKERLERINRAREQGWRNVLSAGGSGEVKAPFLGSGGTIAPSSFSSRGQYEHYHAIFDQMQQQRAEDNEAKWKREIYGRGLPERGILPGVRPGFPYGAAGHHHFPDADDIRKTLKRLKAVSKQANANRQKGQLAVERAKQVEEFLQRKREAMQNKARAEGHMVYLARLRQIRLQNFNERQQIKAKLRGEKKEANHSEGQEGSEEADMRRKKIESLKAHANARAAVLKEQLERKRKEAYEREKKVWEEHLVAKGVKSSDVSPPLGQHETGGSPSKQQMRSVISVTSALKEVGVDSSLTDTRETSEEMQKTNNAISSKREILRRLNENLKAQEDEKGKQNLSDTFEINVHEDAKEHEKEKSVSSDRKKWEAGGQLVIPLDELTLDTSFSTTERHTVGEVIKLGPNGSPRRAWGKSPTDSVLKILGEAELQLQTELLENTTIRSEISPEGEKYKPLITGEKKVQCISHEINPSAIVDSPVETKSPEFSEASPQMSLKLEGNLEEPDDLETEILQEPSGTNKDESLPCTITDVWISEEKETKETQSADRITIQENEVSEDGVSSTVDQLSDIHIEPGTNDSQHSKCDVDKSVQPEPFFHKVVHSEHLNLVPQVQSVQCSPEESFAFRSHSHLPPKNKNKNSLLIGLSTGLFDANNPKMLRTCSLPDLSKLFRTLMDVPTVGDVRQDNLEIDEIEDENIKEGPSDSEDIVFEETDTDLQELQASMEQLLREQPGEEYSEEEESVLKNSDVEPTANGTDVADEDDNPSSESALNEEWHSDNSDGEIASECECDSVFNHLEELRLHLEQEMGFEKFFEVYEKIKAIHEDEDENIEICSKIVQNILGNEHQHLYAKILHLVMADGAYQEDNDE

[13] = target: T5, Serine/threonine-protein kinase Nek1 (Homo sapiens); conditions: at 1 µM
[14] = target: T6, Serine/threonine-protein kinase Nek2 (Homo sapiens) (UniProt P51955); conditions: at 0.1 µM
T6 sequence (whole entry): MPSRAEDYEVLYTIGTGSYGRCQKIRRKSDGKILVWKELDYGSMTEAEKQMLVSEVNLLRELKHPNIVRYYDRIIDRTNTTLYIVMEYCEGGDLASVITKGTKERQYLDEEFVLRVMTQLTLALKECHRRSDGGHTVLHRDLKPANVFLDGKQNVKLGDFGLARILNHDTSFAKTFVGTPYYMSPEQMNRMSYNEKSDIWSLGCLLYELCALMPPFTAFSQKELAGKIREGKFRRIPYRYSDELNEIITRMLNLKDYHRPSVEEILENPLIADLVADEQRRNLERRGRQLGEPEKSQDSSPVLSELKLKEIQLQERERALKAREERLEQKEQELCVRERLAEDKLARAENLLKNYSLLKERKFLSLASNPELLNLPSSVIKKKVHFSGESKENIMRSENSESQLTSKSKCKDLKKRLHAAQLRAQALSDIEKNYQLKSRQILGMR

[15] = target: T6, Serine/threonine-protein kinase Nek2 (Homo sapiens); conditions: at 1 µM
[16] = target: Serine/threonine-protein kinase Nek6 (Homo sapiens) (UniProt Q9HC98); conditions: at 0.1 µM
[17] = target: Serine/threonine-protein kinase Nek6 (Homo sapiens) (UniProt Q9HC98); conditions: at 1 µM
[18] = target: Serine/threonine-protein kinase Nek7 (Homo sapiens) (UniProt Q8TDX7); conditions: at 0.1 µM
[19] = target: Serine/threonine-protein kinase Nek7 (Homo sapiens) (UniProt Q8TDX7); conditions: at 1 µM
[20] = target: T7, Serine/threonine-protein kinase Nek9 (Homo sapiens) (UniProt Q8TD19); conditions: at 0.1 µM;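 note: reported value is the mean percent inhibition of NEK9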
T7 sequence (whole entry): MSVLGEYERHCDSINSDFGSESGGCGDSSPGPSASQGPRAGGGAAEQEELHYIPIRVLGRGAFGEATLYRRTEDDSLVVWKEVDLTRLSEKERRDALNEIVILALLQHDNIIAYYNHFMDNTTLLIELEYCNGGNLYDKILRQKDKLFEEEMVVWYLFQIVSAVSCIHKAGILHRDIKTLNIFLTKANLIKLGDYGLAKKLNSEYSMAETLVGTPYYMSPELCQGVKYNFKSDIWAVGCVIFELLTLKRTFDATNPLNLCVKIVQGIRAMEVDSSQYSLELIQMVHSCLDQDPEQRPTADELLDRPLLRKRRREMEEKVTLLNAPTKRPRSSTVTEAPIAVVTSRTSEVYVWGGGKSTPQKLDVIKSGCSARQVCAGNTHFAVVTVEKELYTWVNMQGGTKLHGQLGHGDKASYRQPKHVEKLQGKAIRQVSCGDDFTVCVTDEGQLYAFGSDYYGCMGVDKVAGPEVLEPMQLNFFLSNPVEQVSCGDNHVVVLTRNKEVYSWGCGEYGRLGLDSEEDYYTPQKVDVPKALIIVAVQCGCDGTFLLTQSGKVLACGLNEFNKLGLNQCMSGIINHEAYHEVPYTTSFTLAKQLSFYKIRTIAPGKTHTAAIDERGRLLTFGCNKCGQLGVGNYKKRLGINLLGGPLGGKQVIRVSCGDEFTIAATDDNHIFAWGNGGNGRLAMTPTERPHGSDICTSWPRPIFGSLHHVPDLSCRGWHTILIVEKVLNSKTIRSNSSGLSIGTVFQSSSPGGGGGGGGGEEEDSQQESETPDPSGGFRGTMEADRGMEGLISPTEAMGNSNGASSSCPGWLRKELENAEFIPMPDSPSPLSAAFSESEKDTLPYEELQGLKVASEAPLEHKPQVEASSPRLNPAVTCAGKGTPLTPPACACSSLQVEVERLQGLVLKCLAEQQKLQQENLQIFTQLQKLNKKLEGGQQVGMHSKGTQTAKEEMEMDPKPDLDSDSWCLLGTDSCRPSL

Casein kinase II subunit alpha (Homo sapiens), sequence (P68400 whole entry, looked up): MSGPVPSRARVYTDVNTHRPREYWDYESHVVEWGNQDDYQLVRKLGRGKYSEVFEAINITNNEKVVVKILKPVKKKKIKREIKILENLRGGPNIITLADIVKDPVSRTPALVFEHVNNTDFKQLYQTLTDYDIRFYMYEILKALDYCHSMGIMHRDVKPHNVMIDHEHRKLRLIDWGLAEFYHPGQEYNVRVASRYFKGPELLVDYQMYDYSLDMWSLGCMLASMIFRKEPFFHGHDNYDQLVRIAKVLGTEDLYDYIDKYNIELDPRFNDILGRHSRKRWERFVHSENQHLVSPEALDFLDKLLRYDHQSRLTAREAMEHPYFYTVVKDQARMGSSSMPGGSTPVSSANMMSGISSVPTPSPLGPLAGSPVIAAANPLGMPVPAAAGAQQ
Serine/threonine-protein kinase Nek6 (Homo sapiens), sequence (Q9HC98 whole entry): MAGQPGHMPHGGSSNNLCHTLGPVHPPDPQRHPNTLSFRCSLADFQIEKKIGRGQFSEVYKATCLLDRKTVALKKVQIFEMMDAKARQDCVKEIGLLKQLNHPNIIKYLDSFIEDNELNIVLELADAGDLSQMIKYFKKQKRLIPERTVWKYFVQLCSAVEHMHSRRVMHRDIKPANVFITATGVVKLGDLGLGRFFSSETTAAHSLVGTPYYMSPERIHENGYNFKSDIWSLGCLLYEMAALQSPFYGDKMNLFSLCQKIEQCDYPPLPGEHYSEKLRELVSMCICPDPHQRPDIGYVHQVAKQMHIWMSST
Serine/threonine-protein kinase Nek7 (Homo sapiens), sequence (Q8TDX7 whole entry, looked up): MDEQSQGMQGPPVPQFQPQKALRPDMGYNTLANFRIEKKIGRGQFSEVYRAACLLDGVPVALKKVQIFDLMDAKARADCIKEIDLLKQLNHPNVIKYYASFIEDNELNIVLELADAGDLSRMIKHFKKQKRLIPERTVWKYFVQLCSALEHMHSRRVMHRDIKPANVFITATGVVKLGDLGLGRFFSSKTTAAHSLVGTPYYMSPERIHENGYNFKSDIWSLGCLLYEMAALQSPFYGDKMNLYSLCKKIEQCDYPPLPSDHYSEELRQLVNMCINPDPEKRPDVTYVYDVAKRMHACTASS
Sphingosine kinase 1 (Homo sapiens), sequence (Q9NYA1 whole entry): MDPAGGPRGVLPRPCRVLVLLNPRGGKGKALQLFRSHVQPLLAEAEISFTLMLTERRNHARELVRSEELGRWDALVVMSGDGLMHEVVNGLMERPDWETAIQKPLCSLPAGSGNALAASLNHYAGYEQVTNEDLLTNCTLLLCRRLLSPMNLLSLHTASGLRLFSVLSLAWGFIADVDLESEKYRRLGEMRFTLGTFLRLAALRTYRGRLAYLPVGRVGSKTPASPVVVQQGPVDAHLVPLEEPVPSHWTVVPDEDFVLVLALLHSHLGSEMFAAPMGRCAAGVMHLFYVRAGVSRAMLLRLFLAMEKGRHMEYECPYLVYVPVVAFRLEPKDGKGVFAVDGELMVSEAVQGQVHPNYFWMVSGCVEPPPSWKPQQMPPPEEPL

Compound | inhibition [1] [%] | inhibition [2] [%] | inhibition [3] [%] | inhibition [4] [%] | inhibition [5] [%] | inhibition [6] [%] | inhibition [7] [%] | inhibition [8] [%] | inhibition [9] [%] | inhibition [10] [%] | inhibition [11] [%] | inhibition [12] [%] | inhibition [13] [%] | inhibition [14] [%] | inhibition [15] [%] | inhibition [16] [%] | inhibition [17] [%] | inhibition [18] [%] | inhibition [19] [%] | inhibition [20] [%]
COc1cccc(-n2ncc3c(N/N=C/c4ccc(C)cc4)ncnc32)c1 | 1.5 | 0.29 | -0.22 | -0.43 | 23.1 | 12 | 9.99 | 6.84 | 9.36 | 5.66 | 6.9 | 5.55 | 9.78 | 8.39 | 10.7 | 3.25 | 3.08 | 4.05 | 10.1 | 9.27
NS(=O)(=O)c1cccc(-c2cc3ccncc3cc2OCc2ccccc2)c1 | 0.02 | -1.2 | 0.96 | 1.61 | -1.22 | 8.21 | 10.9 | 7.94 | 10.7 | 4.52 | 5.04 | 2.64 | 2.55 | 5.53 | 6.81 | 0.87 | -0.35 | 5.92 | 3.78 | 2.36
